Data as given in PubChem BioAssay AID540256 (National Center for Advancing Translational Sciences (NCATS), 2011).
Among all 300,000 compounds or so, about 3,700 (1.2%) were called active. Entries that show only a call come without a potency. Another 20% or so got no clear call; they are omitted. Calls follow the shape of the full dose curve; tested in HEK293 cells. The sample as a whole holds a higher share of actives than the screen did.

Assay: qHTS for Inhibitors of binding or entry into cells for Lassa Virus; also: nearly all actives have a fitted effect of over 50% in size
Settings: Lassa virus pseudotype entry inhibition, cell reporter; series mostly up to 37.9 µM
Potency is read from the fitted curve at half-maximal effect.

Structure (SMILES) | Potency
COCCN(CCOC)C(=S)Nc1ccccc1Cl | inactive
CCN(CC)CCN(C(=O)c1ccc(S(=O)(=O)N2CCOCC2)cc1)c1nc2cc3c(cc2s1)OCCO3 | inactive
COc1ccc(C2=NOC3(CC(=O)N(c4ccc(C)cc4)C3=O)C2)cc1 (stereo not drawn) | inactive
COC(=O)c1cc(C(=O)OC)n2ccc3cc(OC)c(OC)cc3c12 | inactive
CCOc1cc(C(=O)NCCc2csc3nc(-c4ccc(C)cc4)nn23)cc(OCC)c1OCC | inactive
Cc1ccc(Br)c(NS(=O)(=O)c2cccc(C(=O)N3CCNC(=O)C3)c2)c1 | inactive
CC(C)CC1(C)NC(=O)N(CC(=O)Nc2ccc3c(c2)OCCO3)C1=O (stereo not drawn) | inactive
Cc1ccc(CNC(=O)COc2ccc3c(c2)CCC3)cc1 | 18.4 µM (active)
CCOc1ccc(-c2nnc(-c3ccco3)o2)cc1 | 5.8 µM (active)
Oc1cccc(CCc2ccccn2)c1 | inactive
Cc1ccc(NC(=O)c2oc3ccc(S(=O)(=O)N4CCCCC4)cc3c2C)cc1Cl | inactive
CCc1nnc(SCc2c(F)cccc2Cl)c2cc3sccc3n12 | inactive
O=C(NCCc1ccco1)c1ccc(OCc2cn3ccccc3n2)cc1 | inactive
COc1ccccc1N(C)S(=O)(=O)c1ccc(Cl)c(C(=O)Nc2ccncc2)c1 | inactive
CC1=CC(C)(C)Nc2ccc(OC(=O)C(Cc3ccccc3)N3C(=O)C4CCCCC4C3=O)cc21 (stereo not drawn) | 1.12 µM (active)
CCN1CCN(C(=O)c2ccccc2N(C)S(=O)(=O)c2ccc(C)cc2)CC1 | inactive
CN(C)CCNC(=O)c1[nH]nc2c1CCc1ccccc1-2 | inactive
COCC(C)n1c(SCc2ccc(C(=O)OC)o2)nc2ccccc2c1=O (stereo not drawn) | 10.3 µM (active)
Cc1ccc(S(=O)(=O)N2CCC(C(=O)N3CCCCCCC3)CC2)cc1 | inactive
C/C(=N\NC(=O)c1ccccc1F)c1ccccn1 | 7.08 µM (active)
O=C(Nc1ccc(Cl)c(Cl)c1)c1ccccc1NC(=O)C1CC=CCC1C(=O)O (stereo not drawn) | inactive

Structure (SMILES) | Potency
Cc1ccc(S(=O)(=O)N2CCC(C(=O)NCCC3=CCCCC3)CC2)cc1C | inactive
CCn1nnc2cc(C(=O)Nc3ccc(C(=O)OC(C)C)cc3)ccc21 | inactive
CN1C(c2ccc(F)cc2)=CS/C1=C(/C#N)c1nnc2n1-c1ccccc1SC2 | inactive
CC(NC(=O)c1ccccc1)C(=O)OCC(=O)Nc1cccc(S(=O)(=O)N2CCCC2)c1 (stereo not drawn) | inactive
CN(c1ccccc1)S(=O)(=O)c1cccc(NC(=O)Cc2c(F)cccc2Cl)c1 | 11.2 µM (active)
CCC1([N+](=O)[O-])COC(c2ccc(C(C)C)cc2)OC1 (stereo not drawn) | inactive
O=C1c2ccccc2C2=Nc3ccccc3SC(c3ccccc3F)C12 (stereo not drawn) | 20.6 µM (active)
CCOc1ccc(Br)cc1S(=O)(=O)Nc1ccc(S(=O)(=O)Nc2cc(C)on2)cc1 | inactive
Fc1ccc(N2CCN(Cc3ccc4c(c3)OCO4)CC2)cc1 | inactive
Cc1oc(-c2ccccc2)nc1Cn1c(SCc2cccc(C(F)(F)F)c2)nc2cccnc21 | inactive
COC(=O)C=C[C@H]1c2ccccc2[C@@H](OC)[C@@H]1C | inactive
CCN(CC)S(=O)(=O)c1ccc(N(C)Cc2cccc(OC)c2OC)nc1 | inactive
CCCn1c(C)cc(-c2csc(NC(=O)CCc3nc4ccccc4c(=O)[nH]3)n2)c1C | inactive
COC(=O)c1cc2nc(-c3ccccc3)cc(C(F)(F)F)n2n1 | inactive
CN(C)c1ccc(NC(=S)N(CCc2ccccc2)C2CC(=O)N(c3c(Cl)cccc3Cl)C2=O)cc1 (stereo not drawn) | 3.55 µM (active)
O=C(Cc1c(Cl)cccc1Cl)NC1CC1 | inactive
O=C(Nc1ncccc1O)c1ccc(S(=O)(=O)N2CCCCCC2)cc1 | inactive
Cc1cc([N+](=O)[O-])ccc1NS(=O)(=O)c1ccccc1 | inactive
O=C(Nc1cccc(Br)c1)C1CC(=O)N(C2CCCC2)C1 (stereo not drawn) | inactive
COc1ccc(/C=C(\NC(=O)c2ccc(OCC(C)C)cc2)C(=O)OCc2ccco2)cc1 | 12.6 µM (active)
CCc1ccc2nc(N(CCCN(C)C)C(=O)c3ccc4c(c3)OCCO4)sc2c1 | inactive

Structure (SMILES) | Potency
O=C(Nc1nc2ccc([N+](=O)[O-])cc2s1)c1ccncc1 | inactive
Cc1ccccc1NC(=S)N(CCCN1CCOCC1)Cc1cccs1 | inactive
O=C1/C(=C\c2ccc(O)cc2)CCC1CNc1ccc(Cl)cc1 (stereo not drawn) | inactive
COC(=O)c1ccccc1NC(=O)c1ccc(COc2ccccc2Cl)o1 | inactive
O=C(/C=C/c1ccccc1)c1ccccc1O | inactive
COc1cc(N)c(Cl)cc1C(=O)OCC(=O)c1ccc2c(c1)NC(=O)CO2 | inactive
O=c1oc2ccccc2cc1-c1cn(-c2ccccc2)c(=S)[nH]1 | 0.891 µM (active)
COc1ccc(OCCNC(=O)c2cc(C3CC3)nc3c2cnn3C(C)C)cc1 | inactive
C/C(=N\NC(=O)Cc1ccc(Cl)cc1)c1ccccn1 | 8.2 µM (active)
Cc1ccc(S(=O)(=O)NCCC(=O)OCC(=O)N(C)c2ccccc2)cc1 | inactive
Cc1ccc(-c2noc(CCC(N)=O)n2)cc1 | inactive
CCOC(=O)C1CCN(C(=O)COc2cccc3ccccc23)CC1 | inactive
O=C(NCCSCc1ccccc1)c1ccc(Cl)c(S(=O)(=O)N2CCOCC2)c1 | inactive
Cc1ccc(S(=O)(=O)N(CC(=O)Nc2cccc([N+](=O)[O-])c2)Cc2ccc(Cl)cc2)cc1 | inactive
COc1ccc2c(c1)c(=Cc1ccc(N(C)C)cc1)c1cc(-c3ccccc3)[n+](C)n12 | 8.91 µM (active)
CC(=O)OCC(=O)C1(O)CCC2C3CC(C)C4=CC(=O)CCC4(C)C3C(O)CC21C (stereo not drawn) | inactive
Cc1ccc(S(=O)(=O)N2CCCCC2)cc1C(=O)N(C)CC(=O)Nc1cccc(F)c1 | inactive
Cc1[nH]nc(-c2ccc(OCc3cnn(-c4ccccc4)c3)cc2O)c1Oc1ccc(Cl)cc1 | inactive
COCC(C)n1c(SCC(=O)NC2CCCCC2C)nc2ccccc2c1=O (stereo not drawn) | inactive
O=C(Nc1nnc(S(=O)(=O)N2CCCc3ccccc32)s1)c1cccc(F)c1 | inactive
COc1cccc(CNC(=O)c2ccc3c(c2)sc2nc(-c4cccc(OC)c4)cn23)c1 | inactive
